GLP-1R inv ag – inverse agonists of human GLP-1 receptor | AID 624417 | Potency, µM (highest dose often 38.3 µM), for inactives: top-dose activity change, negative = inhibition, actives largely listed as inhibitors | HEK293 GLP-1R CRE-luciferase, luminescence, 24 h; GLP-1R form is constitutively active | actives 1.6% (n = 410,000) | P43220; also: % is scaled to controls: 0 for no effect and ±100 for the full control effect; nearly all actives have a fitted effect of over 55% in size
Target sequence (P43220 whole entry, looked up): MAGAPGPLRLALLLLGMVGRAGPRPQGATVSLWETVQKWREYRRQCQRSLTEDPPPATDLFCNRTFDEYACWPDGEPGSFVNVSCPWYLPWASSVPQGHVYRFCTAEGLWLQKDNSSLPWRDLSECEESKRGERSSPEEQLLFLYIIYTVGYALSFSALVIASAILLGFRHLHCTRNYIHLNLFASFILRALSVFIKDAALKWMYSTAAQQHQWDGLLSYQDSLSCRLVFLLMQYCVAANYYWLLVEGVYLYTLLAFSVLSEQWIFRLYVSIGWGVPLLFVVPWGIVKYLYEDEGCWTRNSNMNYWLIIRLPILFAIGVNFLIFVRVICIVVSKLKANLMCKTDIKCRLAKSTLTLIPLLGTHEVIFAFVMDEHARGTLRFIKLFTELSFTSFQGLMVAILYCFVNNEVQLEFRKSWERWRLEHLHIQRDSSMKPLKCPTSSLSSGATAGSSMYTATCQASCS
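Stable HEK293 clone (constitutively active GLP-1R + cAMP-response luciferase); 200 cells/uL plated, 12 h pre-culture, compound 24 hr, 37 deg C/5% CO2; detection reagent 12 min RT; luminescence.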
HEK293 tox – cytotoxicity counter-screen for GLP-1 receptor inverse agonists; actives 0.13% (n = 410,000); Potency, µM (doses to about 38.3 µM), inactives show top-dose activity change, negative = inhibition, usual class: inhibitors; HEK293 cAMP-luciferase reporter cells, luminescence, 24 h;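 also: loss of luciferase light is scored as toxicity; % is scaled to controls: 0 for no effect and ±100 for the full control effect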
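Seeding density was 200 cells/uL; after overnight-length (12 h) culture, 23 nL compounds went on for 24 h at 37 °C. Readout used a luciferase detection reagent, luminescence taken after 12 min at room temperature.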
GLP1R ag – agonists of human GLP-1 receptor; HEK293 GLP-1R CRE-luciferase, luminescence, 4-6 h; cells express a hypersensitive GLP-1R form; Potency, µM (top dose mostly 45.6 µM), for the others: at the top dose activation, most hits filed as activators; P43220; actives 0.007% (n = 380,000); also: % of control where 0% means no effect
ClpP mod – qHTS Assay for Activators of ClpP; purified B. subtilis ClpP, FRET peptide cleavage, 20 min; Potency, µM (top dose mostly 57.5 µM), for the others: at the top dose activity change, negative = active; actives 1.9% (n = 340,000); AID 651965, 2013; active = well fitted falling curve with a large enough effect; inconclusive = small, poorly fitted or top-dose-only effect; inactive = no such curve, though single readings can be large or run the other way; also: the source files actives as falling curves though it sought activators and does not explain the sign; nearly all actives have a fitted effect of over 65% in size
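Purified B. subtilis ClpP, 10 microg/mL final in Tris/HCl pH8 with KCl, BSA, glycerol and Tween-20, cleaved an Abz/nitrotyrosine-quenched decapeptide. Fluorescence (ex 320, em 430) was read at 0 and 20 min at room temperature. Delta was normalized to 5.8 microM ADEP and DMSO/no-enzyme controls.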
* hit, by the source's call; u = inconclusive; x = not tested or not shown; [ ] = remark or other dose. An excerpt weighted towards active compounds, which were near 3.2% of everything screened. Unless noted, calls follow the shape of the dose curve; as a rule, active = well fitted curve in the direction sought with a large enough effect; inconclusive = small, poorly fitted or top-dose-only effect, or another doubt; inactive = no such curve, though single readings can be large; an effect the other way counts as inactive or inconclusive. Potency is read from the fitted curve at half-maximal effect.

SMILES | GLP-1R inv ag | HEK293 tox | GLP1R ag | ClpP mod
CCc1ccc(C2Sc3ccccc3NC3=C2C(=O)c2ccccc23)cc1 (centres undefined) | u | u | x | -0.6%
CC(C)c1ccc(C2Sc3ccccc3NC3=C2C(=O)c2ccccc23)cc1 (centres undefined) | 8.91µM* | -21.7% | x | -0.6%
COc1ccc(-c2oc3c(OC)c(OC)c(OC)c(O)c3c(=O)c2OC)cc1OC | 2.82µM* | -15.4% | 8.1% | -1.6%
Cc1cc(Cl)ccc1OCc1cc(=O)n2c3c(sc2n1)CCCC3 | 13.9% | -1.5% | -0.1% | -2.8%
Cc1cc(C)cc(-n2ccnc2SCC(=O)Nc2ccc(C)c(Cl)c2)c1 | 8.91µM* | 0.8% | -1.1% | -0.4%
COCCNc1nc2ccccc2nc1NS(=O)(=O)c1ccc(C)cc1C | -16.6% | -19.4% | -2.9% | 28.2µM*
Cc1cccc(NS(=O)(=O)c2ccccc2)n1 | 0.0% | 5.3% | -0.5% | 20µM*
O=C(CCCn1c2ccccc2c(=O)c2ccccc21)Nc1cccc(Cl)c1 | 6.31µM* | 148.3% | x | 4.3%
CCOC(=O)CSc1nc(-c2ccc3c(c2)OCO3)ccc1C#N | 10.0% | -0.2% | 0.9% | 25.1µM*
COc1cccc(CNC(=O)c2cc3cccc4c3n2CC(C)S4)c1OC (centres undefined) | u | -13.8% | x | 35.5µM*
CC(C)=CCc1c(O)cc(O)c2c(=O)c3c(CC=C(C)C)c(O)ccc3oc12 | 10µM* | u | -3.8% | -2.7%
COC(=O)c1cc(-c2ccc(Cl)cc2)c2c(=O)[nH]c(=O)n(C)c2n1 | 10.8% | 1.8% | x | 4.2%
ClC(Br)=C(n1cnc2ccccc21)n1cnc2ccccc21 | -11.3% | 2.7% | 21.6% | 25.1µM*
Cc1cccc(NS(=O)(=O)c2ccc(C(C)(C)C)cc2)n1 | 18.6% | 3.4% | 12.1% | 4.3%
O=C(Cn1c(=O)n(Cc2ccccc2)c(=O)c2sc3ccccc3c21)Nc1ccc(F)cc1 | -0.7% | -8.2% | 0.2% | u
Cc1ccc2c(c1)nnn2C1CCN(S(=O)(=O)c2ccc(C(=O)N3C(C)CCCC3C)cc2)CC1 (centres undefined) | 3.98µM* | -8.9% | -0.4% | 7.4%
Cc1cccc(NC(=O)NC2COc3ccccc3C2)c1C (centres undefined) | 3.3% | -7.7% | x | -0.5%
COc1cccc2cc(-c3csc(-c4ccc(Cl)cc4)n3)c(=O)oc12 | 15.2% | 0.0% | x | -8.7%
CN1CCN(c2ccc(Cl)cc2NC(=O)c2cc(=O)[nH]c3ccccc23)CC1 | u | -30.2% | 17.1% | 1.4%
COCCn1c(-c2ccc(-c3ccccc3Cl)o2)nc2c1c(=O)[nH]c(=O)n2CC(C)C | 0.0% | -2.6% | -1.2% | 3.98µM*
CCC(C)NC(=O)CSC1=Nc2ccccc2C2=NC(CC(=O)NCc3ccccc3)C(=O)N12 (centres undefined) | 13.6% | -13.8% | 0.6% | 28.2µM*
COc1ccc(CNC(=O)c2cc3ccccn3n2)c(OC)c1 | -2.2% | 0.7% | x | -17.9%
Cc1ccc(NC(=O)CS(=O)(=O)c2nc(-c3ccc(C)cc3)cn2-c2ccc(C)cc2)cc1 | u | -15.9% | x | -6.5%
CCOc1cc(C(=O)N(Cc2nc(-c3ccc(C)cc3)no2)C(C)C)cc(OCC)c1OCC | -4.1% | -2.1% | 0.6% | -0.8%
O=C(NCc1ccc2c(c1)OCO2)c1ccc2c(c1)N(Cc1c(F)cccc1Cl)C(=O)CS2 | u | 6.8%[1.53 µM] | 5.2% | 14.1µM*
SMILES | GLP-1R inv ag | HEK293 tox | GLP1R ag | ClpP mod
Cc1cccc(N2CCN(CC(O)COCc3cccs3)CC2)c1C (centres undefined) | u | -13.1% | 2.0% | 22.4µM*
O=C(CCCC(=O)c1ccc(O)cc1)c1ccc(O)cc1 | -13.3% | -3.5% | -2.0% | 0.5%
CCCS(=O)(=O)N1CC(=O)N(c2cc(C)ccc2C)C(C)(C(=O)NC2CCCCCC2)C1 (centres undefined) | 15.4% | 3.5% | x | -1.0%
COc1ccc(-c2cc(-c3cccs3)nc(OC)c2C#N)cc1OC | -12.2% | -5.7% | 0.0% | 31.6µM*
CCOC(=O)C1CCCN(S(=O)(=O)c2cc(-c3cc(C)no3)ccc2C)C1 (centres undefined) | -15.5% | -6.6% | x | 1.1%
COc1cccc(C2C(C(=O)Nc3ccc(Cl)cc3)=C(C)Nc3c(C(=O)Nc4ccccc4)cnn32)c1OC (centres undefined) | u | 3.7% | x | 28.2µM*
CCC(=O)Nc1cccc(-c2cn3c(C)csc3n2)c1 | 8.9% | -6.7% | 0.8% | 0.1%
CCc1ccc(N(C(=O)c2ccco2)C(C(=O)NC2CCCC2)c2ccco2)cc1 (centres undefined) | 10µM* | -19.8% | -3.4% | -1.3%
